Each structure is given as a SMILES string. About 83,000 compounds went through this panel and 20% of them were active in at least one assay; those are over-represented in the sample as a whole.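 Cell lines were cultured in 96-well plates, exposed to a single compound concentration, and assessed for percent growth 48 hours later.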 A number with no mark means an inactive call. The source made the active and inactive calls. The calls were made as follows: active = growth percent below 10; inactive = the rest.

For this test, the system named is HL-60(TB) leukemia. Description: NCI-60 one-dose screen, 48 h (100 = growth as untreated, 0 = no growth, -100 = all killed). To be noted: 10 µM unless noted.
`CCCCCCCCNc1cccc2c1C(=O)c1ccccc1C2=O`: the growth is 73%.
The value for `Clc1ccc2c(c1)N(C1CCCN(Cc3ccccc3)C1)c1ccccc1S2` (configuration not stated) was 28.5%; that for `O=C(/C=C/c1cccs1)Nc1ncc(Cc2ccc(Cl)c(Cl)c2)s1` was 14%; that for `COc1ccc(-c2c(-c3cc(OC)c4c(c3)OCO4)noc2N)cc1` was -7.49% (active).
The value for `COc1cc(/C=C2\CCCC3=C2NC(N)=NC3c2cc(OC)c(OC)c(OC)c2)cc(OC)c1OC` (configuration not stated) was -7.5% (active).
For `Nc1nc(Cl)cc(NCc2ccc(CNc3cc(Cl)nc(N)n3)cc2)n1` the value was 78.7%.
Take `O=C(c1nnc(Nc2ccccc2Br)o1)c1c[nH]c2ccccc12`: the growth was 103%.
Regarding `COc1ccc(-c2cs/c(=N\N=C\c3ccc(O)cc3O)n2/N=C/c2ccc(O)cc2O)cc1`, the growth is -32.6% (active).
For `CNCc1cccc2c1OCCOCCOCCNS(=O)(=O)c1ccc(cc1)-c1cnc(N)c(n1)C(=O)N2` the value was -10.8% (active); for `O=C1c2ccccc2NC(c2cn(-c3ccccc3)nc2-c2cccnc2)N1Cc1ccccc1` (configuration not stated), 9.6% (active); for `COc1ccc2c(c1)OC(N)=C(C#N)C2c1cc(OC)c(OC)c(OC)c1` (configuration not stated), -30.4% (active).
For `CC(C)C1CCC(C)C(O)C1` (configuration not stated) the value was 103%; for `CSC1=NCCCC1`, 99.8%; for `CCCc1cc(=O)n2c(C(=O)Nc3cccc(C(=O)OCC)c3)c(C(=O)Nc3ccc(F)cc3)sc2n1`, 73.6% [30 µM].
`O=C(CSc1nnc(-c2ccc(Cl)cc2)o1)Nc1ccc(C(=O)/C=C/c2ccccc2)cc1`: the growth was 97.1%.
The value for `Cc1ccc(C)c2c1sc1nc3n[nH]c(N)c3c(=N)n12` was 112%; that for `c1ccc(CCSc2ncnc3nc[nH]c23)cc1` was 74.7%.
The value for `CNc1nc(S(=O)c2ccc(C#N)cc2)nc2ccccc12` (configuration not stated) was 79.9%.
`O=C(Nc1ccc(NC(=O)c2cc(=O)[nH]c3ccccc23)cc1)Nc1cccc(C(F)(F)F)c1`: the growth was 99.8%.
For `COc1ccc2c(c1)c(-c1nc(-c3ccc4ccccc4c3)cs1)cn2C` the value was 85.7%; for `C=C1C(=O)O[C@H]2[C@H]1CC/C(COC(=O)CSCC(=O)OC/C1=C/CC[C@@]3(C)O[C@H]3[C@H]3OC(=O)C(=C)[C@@H]3CC1)=C\CC[C@@]1(C)O[C@@H]21`, -42% (active); for `O=C(O)c1ccc(NCc2cn(-c3ccc(C(F)(F)F)cc3)nc2-c2ccc(C(=O)O)cc2)cc1`, 104%.
The value for `COc1cc(CCn2nnc3c(Nc4ccc(N5CCOCC5)cc4)ncnc32)cc(OC)c1` was 106%; that for `Nc1nc(Nc2ccccc2SSc2ccccc2Nc2nc(N)nc(-c3ccc(I)cc3)n2)nc(-c2ccc(I)cc2)n1` was 83.1%; that for `CCCCN(CCCC)CCC(O)c1cc2ccc(C(F)(F)F)cc2c2cc(C(F)(F)F)ccc12` (configuration not stated) was 49.8%.
For `O=P([O-])(O)OP(=O)([O-])O.[NH-][C@H]1CCCC[C@@H]1[NH-].[OH-].[OH-].[Pt+4]` the value was 111%; for `Cc1cc(N)c(S(=O)(=O)O)c(N)c1`, 98.9%.
Take `Cc1c(Cl)cccc1NC(=O)c1sc2nc3c(cc2c1N)C(=O)CCC3`: the growth was -1.76% (active).
As to `Cc1ccc(S(=O)(=O)NCCN2c3nc4ccccc4cc3Sc3cc4ccccc4nc32)cc1`, the growth was 94.4%.
For `Cn1c(=O)c(S(=O)(=O)c2ccccc2)cc2ccc3c(cnn3-c3ccc(Cl)cc3)c21` the value was 90.2%; for `C=C1CCC2C3(C)COC(c4ccccc4)OC3CCC2(C)C1/C=C/C1=CCOC1=O` (configuration not stated), 0.949% (active); for `Cc1cc2c(-c3nc4ccccn4c3N)c(O)c(O)cc2c(O)c1-c1c(C)cc2c(-c3nc4ccccn4c3N)c(O)c(O)cc2c1O`, 9.95% (active).
Take `CCCCCCn1c(=N)n(CC(O)COc2cccc(C)c2)c2ccccc21` (configuration not stated): the growth is -48% (active).
For `CC(C)[C@@]12C[C@@H](OC(=O)[C@H]3CO3)[C@@](C)(O1)[C@@H]1CC[C@@H](C)[C@H]1[C@@H]2OC(=O)/C=C/c1ccccc1` the value was 67%; for `C[C@H](CCCC(=O)NCC#CCN1CCN(C)CC1)[C@H]1CC[C@H]2[C@@H]3CC[C@@H]4CC(=O)CC[C@]4(C)[C@H]3CC[C@]12C`, 94.3%; for `CC(C)C[C@H](NC(=O)Cn1ccc2ccccc2c1=O)B(O)O`, 27.9%.
As for `CC(=O)Nc1ccc(S(=O)(=O)c2ccnc3cc(Cl)ccc23)cc1`, the growth was 87%.

For the origin of these results see PubChem BioAssay (NCI).
